This is a sample that favours compounds with a hit; in the whole collection about 1.8% have one here.
PME-1 inh: PME-1 inhibitors via competitive probe labeling, primary screen, biochemical, fluorescence polarization, FP-Rh probe, HTS | Protein phosphatase methylesterase 1 (Homo sapiens), Q9Y570 | recombinant PME-1 | inhibition, % at 5.9 µM | 320,000 compounds, 0.53% hits;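 active means inhibition above the campaign mean of all compounds plus 3 SD, cut at about 26% in these data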;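 further: competitive labeling of PME-1 active site by serine hydrolase directed probe; 0% = PME-1 with DMSO and 100% = wells lacking PME-1 enzyme; inhibitors block probe labeling so polarization falls and inhibition rises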
PP5 primary: PP5 phosphatase inhibitors, primary screen, biochemical, fluorescence. purified PP5c, OMFP substrate fluorescence. AID 1987, 2009. Serine/threonine-protein phosphatase 5 (Homo sapiens), P53041. inhibition, % at 6.7 µM. 320,000 compounds, 0.18% hits;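 active means inhibition above the campaign's mean inhibition across all tested compounds plus 3 SD, cut at about 9.5% in these data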;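 further: 0% = DMSO only and 100% = 100 µM cantharidin control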
LYPLA2 counter: LYPLA2 inhibitors, primary screen, counter-screen for PME1 inhibitor project, biochemical, fluorescence polarization, FP-Rh probe ABPP | recombinant LYPLA2 | 320,000 compounds, 0.38% hits | Acyl-protein thioesterase 2 (Homo sapiens), O95372 | AID 2177, 2009 | inhibition, % at 5.9 µM;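 active means inhibition above the screen-wide mean plus 3 SD, limit set per campaign, cut at about 26% in these data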;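 further: 0% = LYPLA2 with DMSO and 100% = wells lacking LYPLA2 enzyme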
LYPLA1 counter: LYPLA1 inhibitors, primary screen, counter-screen for PME1 inhibitor project, biochemical, fluorescence polarization, FP-Rh probe ABPP; 320,000 compounds, 0.16% hits; inhibition, % at 5.9 µM; recombinant LYPLA1;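 active means inhibition above the mean of all tested compounds plus 3 SD, set per campaign, cut at about 14% in these data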;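 further: inhibitors block serine hydrolase probe labeling of LYPLA1 so polarization falls; 0% = enzyme with DMSO and 100% = wells lacking LYPLA1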
PP1 counter: PP1-alpha phosphatase inhibitors, primary screen, counter-screen for PP5 inhibitor project, biochemical, fluorescence, OMFP substrate, single point; 320,000 compounds, 0.9% hits; purified PP1alpha; inhibition, % at 6.7 µM; AID 2235, 2010;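 active means inhibition above the mean inhibition of all tested compounds plus 3 SD, computed separately for each screening campaign, cut at about 15% in these data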
Target sequence (P62136 whole entry, looked up): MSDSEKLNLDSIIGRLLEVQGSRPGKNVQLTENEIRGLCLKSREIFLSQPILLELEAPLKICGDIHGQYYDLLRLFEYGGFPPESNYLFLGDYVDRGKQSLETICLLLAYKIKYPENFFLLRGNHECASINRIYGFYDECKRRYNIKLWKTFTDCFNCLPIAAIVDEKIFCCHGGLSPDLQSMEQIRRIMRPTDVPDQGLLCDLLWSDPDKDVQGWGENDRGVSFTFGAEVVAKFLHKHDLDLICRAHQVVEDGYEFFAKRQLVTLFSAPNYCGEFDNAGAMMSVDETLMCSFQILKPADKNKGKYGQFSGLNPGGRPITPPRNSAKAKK
Fam108B inh: mouse Fam108B serine hydrolase inhibitors, primary screen, counter-screen for RBBP9 inhibitor project, biochemical, fluorescence polarization; recombinant Fam108B, FP-Rh probe fluorescence polarization; inhibition, % at 9.51 µM; 300,000 compounds, 0.33% hits; AID 1947, 2009;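 active means inhibition above the screen mean inhibition plus 3 SD, computed separately per campaign, cut at about 18% in these data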;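 further: inhibitors lower polarization as less probe binds the enzyme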
LYPLA2 conf: LYPLA2 inhibitors, retest, confirmation, counter-screen for PME1 inhibitor project, biochemical, fluorescence polarization, FP-Rh probe ABPP. inhibition, % at 5.9 µM. 1,100 compounds, 72% hits. AID 2232, 2010. recombinant LYPLA2. shares compounds with LYPLA2 counter;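 active means mean inhibition across replicates above the hit cutoff set in the primary screen, cut at about 26% in these data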;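 further: blocked labeling of the enzyme by serine hydrolase FP-Rh probe lowers polarization; 0% = enzyme with DMSO and 100% = wells lacking LYPLA2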
LYPLA2 gel ABPP: LYPLA2 inhibitors in proteome, late-stage follow-up, gel-based competitive ABPP, fluorescence, assay provider. inhibition, % at 20 µM. shares compounds with LYPLA2 counter. 150 compounds, 30% hits. rhLYPLA2 in mouse brain proteome, gel ABPP FP-Rh;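 active means inhibition of LYPLA2 enzyme probe labeling above about 50%, limit read from the data; inactive means inhibition below that limit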;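 further: loss of FP-Rh probe labeling of the LYPLA2 gel band measured as band density; 0% = DMSO only control band and 100% = blank gel background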
* marks the source's active call; other numbers are inactive results; x = no result shown.

SMILES | PME-1 inh | PP5 primary | LYPLA2 counter | LYPLA1 counter | PP1 counter | Fam108B inh | LYPLA2 conf | others
CC1(C)Oc2ccc3ccc(=O)oc3c2/C(=C/NNC(N)=S)C1=O | 2 | 1 | -4 | 9 | -3 | 7 | x
O=C(COc1ncnc2ccccc12)c1ccc(Cl)cc1 | 2 | 0 | 29* | -2 | -2 | 3 | 24
CCn1c(SCC(=O)Nc2oc(-c3ccccc3)c(-c3ccccc3)c2C#N)nnc1-c1ccncc1 | 0 | 2 | 5 | -3 | 2 | 1 | x
Cc1ccc(S(=O)(=O)N2CCN(C(=S)NCC3CCCO3)CC2)cc1 (stereo unspecified) | 4 | -2 | -2 | -1 | -1 | 0 | x
COc1ccc(CCNc2ccc(C(CC(N)=O)NC(=O)c3cc(OC)ccc3OC)cc2[N+](=O)[O-])cc1 (stereo unspecified) | 9 | 2 | -2 | -2 | 1 | 2 | x
Nc1cc(Cl)ccc1Oc1ccc2ccccc2c1 | 3 | 1 | 28* | 3 | -2 | -3 | 13
O=C(C1CCN(c2ncnc3c2nc2n3CCCCC2)CC1)N1CCN(c2ccc(F)cc2)CC1 | 1 | 3 | 40* | 2 | -3 | -1 | 32*
CCn1c(=O)cc(OCC(=O)N2CCN(c3cccc(C(F)(F)F)c3)CC2)c2ccccc21 | 3 | 3 | 51* | 7 | 2 | 0 | 47*
CCOC(=O)/C(C#N)=N/Nc1ccc(S(=O)(=O)N2CCc3ccccc32)cc1 | 4 | 4 | 0 | 0 | -1 | 6 | x
COc1ccc(NC2=NCCC(=O)N2Cc2cccs2)cc1 | 2 | 2 | 27* | 2 | 0 | 4 | 21
COc1ccc(C2C(C(=O)c3ccc(C)o3)=C(O)C(=O)N2Cc2ccco2)cc1OC (stereo unspecified) | -4 | 1 | 7 | -1 | 1 | -1 | x
c1ccc(CNc2nc(-c3ccccc3)nc3ccccc23)cc1 | -21 | 5 | -29 | -17 | 8 | -13 | x
Cc1cccc(NC(=O)Cn2nnc3sc4c(c3c2=O)CC(C)(C)OC4)c1 | -2 | 0 | 39* | -1 | -3 | -2 | 48*
Cc1ccc(C(=O)Nc2ccc(N3CCN(C(=O)c4ccco4)CC3)cc2)c(Cl)c1 | 1 | 3 | 42* | 9 | 8 | -1 | 31*
COc1ccc(C2NS(=O)(=O)N=C2N)cc1 (stereo unspecified) | 2 | -1 | 32* | 4 | -3 | 4 | -7
COc1ccccc1CC(NC(C)=O)C(=O)NC1CCN(C(=O)c2ccc(C)cc2)CC1 (stereo unspecified) | 4 | 1 | -3 | -1 | 4 | 2 | x
CCC1(C)Cc2c(sc3nnn(CC(=O)Nc4ccccc4)c(=O)c23)CO1 (stereo unspecified) | -3 | 3 | 39* | -3 | -6 | -7 | 38*
CN(C)C=Nc1nonc1-c1ccccc1 | 2 | -1 | -2 | -1 | -1 | -3 | x
COc1cccc(OCC(=O)NNC(=O)C(=O)Nc2ccc(OC)cc2OC)c1 | -3 | -1 | -1 | -4 | -1 | 1 | x
CC(=O)c1cccc(OCC(=O)N2CCN(c3ccc(C(F)(F)F)cn3)CC2)c1 | 2 | 2 | 58* | 5 | 1 | 0 | 57* | LYPLA2 gel ABPP=45
COc1ccc([C@H]2CC(=O)C=C(c3cccc(C#N)c3)C2)cc1 | -1 | 4 | 33* | 12 | 2 | x | 26*
CC(=O)Nc1ccc(C(=O)NCC2CCCCC2)cc1 | -3 | 1 | -1 | 4 | -4 | -1 | x
O=[N+]([O-])c1ccc(Oc2ccc(/C=N/O)cc2)nc1 | -4 | -1 | 41* | 5 | -2 | 7 | 26*

Screening results: PubChem, The Scripps Research Institute Molecular Screening Center
